Data as given in PubChem BioAssay.
Several values for one entry are separate records, joined by “and”; a condition that tells them apart may be missing. Equal values may be shown once. Activity calls are given as the source filed them.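 How the source made its calls, unless noted: active means inhibition at or above 50% relative to wild type and mutant plate controls; inactive means inhibition below 50%.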

Assays:
[1] = reduction of polyQ htt aggregates in cells – imaging, exon1htt(103Q)mCFP cells, high-content imaging, primary screen (AID 483;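 active means visual image review flags a hit and inhibition of aggregation exceeds 20%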;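 further: compound exposure lasted 3 days before fixation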;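 on nuclei count: percent of the per-plate median nuclei count of sample wells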); conditions: exon1htt(103Q)mCFP cell line, aggregate imaging, at 2 µM; inhibition of aggregation: stronger effect = higher value; nuclei count: measured here: cell count, toxicity
[2] = endothelial E-selectin expression blockers – imaging, HUVEC, immunofluorescence, MLSMR starter and 10KST1 sets, primary screen (AID 487;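 active means visually confirmed hit in the image check and inhibition above 20%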;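 on inhibition: signal is fraction of cell area covered by stained E-selectin grains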;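 on nuclei count: 100% = median nuclei count of all wells on the same plate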); conditions: HUVEC TNFalpha-induced E-selectin immunofluorescence imaging, at 2 µM; inhibition: stronger effect = higher value; nuclei count: measured here: cell number, toxicity
[3] = Primary imaging screen for DUSP6 inhibitors that restore phospho-Erk in transfected HeLa cells, chemical complementation (AID 609;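 active means compounds giving at least 50% inhibition in the cell-based MKP-3 phosphatase rescue imaging test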;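 on inhibition: phospho-Erk level distribution per well compared with pooled transfected vehicle control wells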); conditions: HeLa MKP-3 transfected, phospho-Erk imaging KS statistic, at 10 µM, cells stimulated with TPA for 15 min
[4] = target: Dual specificity protein phosphatase 6 (Homo sapiens) (UniProt Q16828); experiment: as above; conditions: HeLa MKP-3 transfected, phospho-Erk imaging KS statistic; at 10 µM; stronger effect = higher value; cells stimulated with TPA for 15 min
[5] = target: Voltage-gated potassium channel subunit beta-2 (Rattus norvegicus) (UniProt P62483); experiment: inhibitors of rat Kvbeta2 reductase activity – biochemical, NADPH fluorescence, primary screen (AID 622;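 active means fluorescence slope higher than the sample average by over 3 SD, cut at about -0.22 in these data, passing the limit was not always enough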;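 further: slope of raw intensity against log time taken from 70 to 1610 s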); conditions: recombinant KvBeta, 4-cyanobenzaldehyde reduction, at 10 µM, stronger effect = higher value
[6] = target: Voltage-gated potassium channel subunit beta-2 (Rattus norvegicus) (UniProt P62483); experiment: enhancers of rat Kvbeta2 NADPH turnover – biochemical, NADPH fluorescence, primary screen (AID 623;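 active means NADPH fluorescence slope more negative than the mean of all samples by about 3 SD, 99.7% confidence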;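 further: fluorescence intensity change per second fitted from 20 to 320 s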); conditions: Recombinant KvBeta, NADPH fluorescence decrease slope, 10 min; at 10 µM; stronger effect = lower value
[7] = target: Alpha-2C adrenergic receptor (Homo sapiens) (UniProt P18825); experiment: compounds altering alpha2C-coupled GIRK flux – cell-based, HEK293 alpha2C/GIRK1/2, thallium flux, primary screen (AID 624;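 active means fluorescence slope after compound addition differing from the mean of all screened samples at 99.7% confidence, in either direction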;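 further: slope of fluorescence ratio to pre-addition baseline per second over 15 to 24 s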); conditions: thallium flux BTC fluorescence, at 10 µM, actives lie on both sides
[8] = loss of swimming-algae plug formation – whole organism, Chlamydomonas reinhardtii, WT vs cilia-less mutant, absorbance, 96-well, primary screen (AID 463189); conditions: Chlamydomonas reinhardtii gravitaxis, OD600 absorbance, 2 days; at 10 µM; stronger effect = higher value;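 further: 0% = wild type cc124 cells in DMSO and 100% = ciliumless bld1 mutant cells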
[9] = blockers of RIG-like receptor reporter activation – cell-based, Sendai virus stimulus, luciferase, 10K MLSCN set, TLR/RLR signaling modifier project, primary screen (AID 602276;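 active means inhibition at or above 50% at 10 µM; inactive means inhibition below 50%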;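 further: firefly luciferase from ISG56 promoter only with Renilla not read in this screen; 0% = Sendai virus plus DMSO and 100% = medium plus DMSO without virus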); conditions: HEK293 RL24 IRF3 luciferase reporter, at 10 µM, stronger effect = higher value
[10] = TLR3 IRF3 reporter activation blockers – cell-based, poly I:C stimulus, luciferase, 10K MLSCN set, primary screen (AID 602277;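 active means inhibition of the reporter signal at or above 50%; inactive means inhibition below 50%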); conditions: HEK293-TLR3 RL24 IRF3 luciferase reporter, at 10 µM, stronger effect = higher value
[11] = inhibitors of larval lipid processing in zebrafish, primary screen, whole organism, PED6 fluorescence, gall bladder and intestine (AID 686;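 active means a full or partial loss of lipid-probe fluorescence in the fish gall bladder, intestine or both, judged by eye; inactive means no fluorescence loss, or compound toxic to the fish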;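 further: larvae 5 to 7 days old with five fish per well; signal comes from phospholipase A2 cleavage of quenched PED6 carried via bile; overnight exposure to compound and PED6 before scoring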); conditions: Zebrafish larvae PED6 lipid processing, fluorescence scoring; screened at 20 µM (by protocol)
[12] = measured here: cell density z-score
[13] = measured here: nuclear c-Myc green intensity z-score
[14] = measured here: nuclear pErk red intensity z-score, stronger effect = higher value

Sequence of Voltage-gated potassium channel subunit beta-2 (Rattus norvegicus) (P62483 whole entry, looked up): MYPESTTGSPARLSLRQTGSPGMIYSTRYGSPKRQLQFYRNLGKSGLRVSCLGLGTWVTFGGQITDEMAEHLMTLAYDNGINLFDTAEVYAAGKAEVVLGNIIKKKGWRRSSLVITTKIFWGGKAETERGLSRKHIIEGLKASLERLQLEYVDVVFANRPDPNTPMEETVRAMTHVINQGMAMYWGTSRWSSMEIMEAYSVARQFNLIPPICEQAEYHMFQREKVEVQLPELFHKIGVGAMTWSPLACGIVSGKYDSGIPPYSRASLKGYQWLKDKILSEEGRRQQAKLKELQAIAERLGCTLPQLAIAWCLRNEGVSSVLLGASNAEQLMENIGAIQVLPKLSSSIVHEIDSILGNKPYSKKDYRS
Sequence of Dual specificity protein phosphatase 6 (Homo sapiens) (Q16828 whole entry, looked up): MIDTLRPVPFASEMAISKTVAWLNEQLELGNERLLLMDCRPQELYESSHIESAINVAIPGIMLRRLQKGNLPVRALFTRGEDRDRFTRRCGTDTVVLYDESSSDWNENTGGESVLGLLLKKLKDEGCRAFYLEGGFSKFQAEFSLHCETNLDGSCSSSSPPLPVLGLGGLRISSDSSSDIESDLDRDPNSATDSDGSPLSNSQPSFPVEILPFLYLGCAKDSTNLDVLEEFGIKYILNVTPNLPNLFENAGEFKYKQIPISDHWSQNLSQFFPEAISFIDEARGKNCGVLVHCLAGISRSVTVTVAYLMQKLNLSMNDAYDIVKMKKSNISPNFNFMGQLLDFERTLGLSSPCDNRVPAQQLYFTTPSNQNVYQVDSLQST
Sequence of Alpha-2C adrenergic receptor (Homo sapiens) (P18825 whole entry, looked up): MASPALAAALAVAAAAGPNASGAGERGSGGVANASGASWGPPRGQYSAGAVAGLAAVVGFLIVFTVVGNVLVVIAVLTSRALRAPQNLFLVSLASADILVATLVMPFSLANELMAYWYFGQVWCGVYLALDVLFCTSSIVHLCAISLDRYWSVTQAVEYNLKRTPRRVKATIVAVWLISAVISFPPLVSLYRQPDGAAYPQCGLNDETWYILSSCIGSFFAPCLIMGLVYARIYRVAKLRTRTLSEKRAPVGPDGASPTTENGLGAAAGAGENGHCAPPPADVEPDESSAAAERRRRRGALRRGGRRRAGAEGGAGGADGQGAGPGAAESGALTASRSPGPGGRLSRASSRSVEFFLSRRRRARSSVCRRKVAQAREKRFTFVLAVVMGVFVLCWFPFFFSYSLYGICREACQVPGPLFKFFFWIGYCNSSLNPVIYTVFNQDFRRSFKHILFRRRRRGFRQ

Row | SMILES | inhibition of aggregation [1] | nuclei count [1] | inhibition [2] | nuclei count [2] | z-score [3, 12] | z-score [3, 13] | z-score [3, 14] | inhibition [4] | fluorescence slope [5] | NADPH fluorescence slope [6] | slope [7] | inhibition [8] | inhibition [9] | inhibition [10] | outcome [11]
1 | C1COC(NC(C2CC2)C2CC2)=N1 | 19% (inactive) | 109% | -91.3% (inactive) | 116% | -0.996 | 0.285 | -0.338 | 25.7% (inactive) | -0.468 (inactive) | -4.8e-05 (inactive) | 0.00489 (inactive) | 2.12% (inactive) and 18.6% (inactive) | -6% (inactive) | 20.5% (inactive) | –
2 | CC(C)(C)NC[C@H](O)COc1nsnc1N1CCOCC1 | -13.8% (inactive) | 102% | -120% (inactive) | 119% | -0.0639 | -0.39 | 1.55 | -10.4% (inactive) | -0.502 (inactive) | -5e-06 (inactive) | 0.00458 (inactive) | -10.5% (inactive) | 6.87% (inactive) | 46.4% (inactive) | inactive
3 | CC(=O)OC[C@H]1O[C@@H](n2ncc(=O)[nH]c2=O)[C@H](OC(C)=O)[C@@H]1OC(C)=O | 14.3% (inactive) | 77.3% | -22.1% (inactive) | 116% | 1.58 | -1.02 | 0.322 | -0.828% (inactive) | -0.468 (inactive) | -5.4e-05 (inactive) | 0.0044 (inactive) | -10.6% (inactive) | 13.3% (inactive) | -14.5% (inactive) | –
4 | Cc1ncc([N+](=O)[O-])n1CCO | 7.7% (inactive) | 76.5% | -67% (inactive) | 110% | 0.289 | -1.84 | 1.07 | -5.24% (inactive) | -0.491 (inactive) | -8.5e-05 (inactive) | 0.00488 (inactive) | 1.99% (inactive) | 8% (inactive) | 25.4% (inactive) | inactive
5 | COc1ccc2c(c1)c(CC(=O)O)c(C)n2C(=O)c1ccc(Cl)cc1 | -23.8% (inactive) | 104% | -69% (inactive) | 122% | 0.752 | -1.27 | -0.74 | 16.8% (inactive) | -0.474 (inactive) | -6.7e-05 (inactive) | 0.00463 (inactive) | 2.25% (inactive) and -4% (inactive) | 9.52% (inactive) | 22.4% (inactive) | inactive
6 | c1ccc2c(c1)CCCC2C1=NCCN1 (stereo not drawn) | -2.2% (inactive) | 106% | -52.5% (inactive) | 112% | -1.5 | 0.768 | 0.367 | 5.79% (inactive) | -0.464 (inactive) | -5e-05 (inactive) | 0.00529 (inactive) | 8.79% (inactive) and 22.7% (inactive) | 12.1% (inactive) | 48.1% (inactive) | inactive
7 | Cc1cc(C)nc(NS(=O)(=O)c2ccc(N)cc2)n1 | -9.6% (inactive) | 104% | -28.5% (inactive) | 107% | -0.395 | 0.0726 | -0.14 | -3.03% (inactive) | -0.51 (inactive) | -5.4e-05 (inactive) | 0.00415 (inactive) | -15% (inactive) | 15.1% (inactive) | 26.9% (inactive) | inactive
8 | Cn1c(=O)c2c(ncn2CC(O)CO)n(C)c1=O (stereo not drawn) | 15% (inactive) | 90% | -81.8% (inactive) | 127% | 0.192 | -0.712 | 0.659 | 3.59% (inactive) | -0.438 (inactive) | 4.1e-05 (inactive) | 0.00483 (inactive) | 8.88% (inactive) | 12.6% (inactive) | 29.1% (inactive) | inactive
9 | CCCC1O[C@@H]2C[C@H]3[C@@H]4CCC5=CC(=O)C=C[C@]5(C)[C@H]4[C@@H](O)C[C@]3(C)[C@]2(C(=O)CO)O1 (stereo partly drawn) | -17.2% (inactive) | 58% | -133% (inactive) | 138% | 0.229 | -0.532 | -0.405 | 13.3% (inactive) | -0.423 (inactive) | 1.2e-05 (inactive) | 0.00479 (inactive) | 6.85% (inactive) and -4.63% (inactive) | 0.287% (inactive) | 58.3% (active) | inactive
